# Screening results from PubChem.
# Sampled rows, rich in hits. Any-hit rate of the full collection: about 3.9%.
# CCHF vOTU inh – blocks the CCHF virus ovarian tumor domain protease; CCHFV vOTU protease, Pep-AMC fluorescence; inhibition, % at 11.5 µM; 370,000 tested, 0.55% active; AID 651958; also: 0% = vehicle wells with enzyme and 100% = no enzyme wells
# BH1578 lux ind – induces V. cholerae light production without autoinducers | V. cholerae BH1578 lux reporter, luminescence, 6 h | activation, % at 18.7 µM | 350,000 tested, 0.16% active | AID 588436; in the data active = activation mostly above about 9.7%, no sharp cut-off
# Mtb FBA inh – inhibitors of M. tuberculosis fructose-bisphosphate aldolase; AID 588726; inhibition, % at 1 µM; P9WQA3; 360,000 tested, 2.3% active; purified M. tuberculosis FBA, fluorescence read-out; in the data active = inhibition above about 27%;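 also: 0% = vehicle and 100% = reference inhibitor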
# Target sequence (P9WQA3 whole entry, looked up): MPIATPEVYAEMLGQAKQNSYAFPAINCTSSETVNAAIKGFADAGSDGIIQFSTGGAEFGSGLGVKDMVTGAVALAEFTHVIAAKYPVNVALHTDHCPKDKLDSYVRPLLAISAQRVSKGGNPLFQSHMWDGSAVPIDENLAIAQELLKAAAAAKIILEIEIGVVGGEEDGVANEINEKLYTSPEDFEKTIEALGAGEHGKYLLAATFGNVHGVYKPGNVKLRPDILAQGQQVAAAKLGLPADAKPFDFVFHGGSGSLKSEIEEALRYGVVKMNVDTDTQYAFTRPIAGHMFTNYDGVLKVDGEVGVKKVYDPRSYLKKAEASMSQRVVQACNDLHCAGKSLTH
# GDH-TPI counter-1 – inhibits GDH-TPI coupling enzymes, artifact for Mtb FBA screen | GDH-TPI coupled enzyme counterscreen, NADH absorbance | 360,000 tested, 1.2% active | inhibition, % at 4.8 µM;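 also: 0% = DMSO wells and 100% = wells lacking the enzyme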
# Mtb FBA confirm – confirmation of M. tuberculosis fructose-bisphosphate aldolase inhibitors; shares compounds with Mtb FBA inh; AID 651616; purified M. tuberculosis FBA, fluorescence read-out; 5,600 tested, 78% active; inhibition, % at 1 µM; in the data active = inhibition above about 27%;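 also: 0% = vehicle wells and 100% = reference inhibitor wells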
# GDH-TPI counter-2 – inhibits GDH-TPI coupling enzymes, flagging Mtb FBA hits; shares compounds with Mtb FBA inh; AID 652141; GDH-TPI coupled enzyme counterscreen, fluorescence; inhibition, % at 1 µM; 5,600 tested, 81% active; in the data active = inhibition above about 10%
# * = called active by the depositor; i = inactive; · = no result given; + = active, no number. Rule as the data show it, unless noted: active = inhibition above about 30%; inactive = the rest.
SMILES,CCHF vOTU inh,BH1578 lux ind,Mtb FBA inh,GDH-TPI counter-1,Mtb FBA confirm,GDH-TPI counter-2
CCc1ccc(Nc2ncc3c(n2)CC(C)CC3=O)cc1 (stereo not drawn),10,1,-1,1,·,·
CNc1cnn(-c2ccccc2)c(=O)c1Cl,4,i,0,10,·,·
O=[N+]([O-])c1cccc(-c2nnc(SCc3cccnc3)o2)c1,-2,0,-4,0,·,·
CC1(C)Nc2ccccc2C(=O)N1NS(=O)(=O)c1ccccc1,-90,0,29*,4,-1,-4
O=P(c1ccccc1)(c1ccccc1)c1nc(-c2ccccc2)oc1NCc1ccccc1,4,0,4,1,·,·
O=C(O)c1cnc(-c2ccccc2)nc1C(F)(F)F,-6,12,10,0,·,·
CCOc1cc(S(=O)(=O)NCCc2ccccc2C)c(OCC)cc1-n1cnnn1,-28,i,51*,7,22,12*
CCC(=O)Oc1ccc2oc(=O)cc(C)c2c1,-5,-2,1,-1,·,·
Cn1ccc2c(-c3ccc4[nH]ccc4c3)cc3c(c21)C1CCC3O1 (stereo not drawn),-9,·,47*,·,57*,39*
COC(=O)[C@@]12C[C@@H](CC(=O)NCc3cccs3)C(=O)N(Cc3ccccc3)C1=CCC(C)(C)C2,7,·,·,·,·,·
COC(=O)c1ccc(-c2nc(CN3CCC(C(=O)N4CCOCC4)CC3)c(C)o2)cc1,·,i,48*,-3,47*,37*
CCCCN(CC)CCNC(=O)c1cc2c(=O)n(C)c3ccccc3c2s1,-75,18,49*,15,181*,144*
O=C(CSc1nc2ccccc2c(=O)[nH]1)Nc1ccccc1C(F)(F)F,2,-1,-1,10,·,·
CN(C)c1cc2c3ccccc3n(C)c2cc1N,-36,-1,71*,15,147*,134*
CC(=O)N1CCc2cc(S(=O)(=O)NCCC(=O)N3CCN(c4ccccn4)CC3)ccc21,-3,0,54*,8,67*,49*
O=C(c1ccco1)N1CCN(c2nc(C3CC3)nc3c2nnn3Cc2ccccc2Cl)CC1,11,1,5,1,·,·
Cc1cccn2c(=O)c3cc(C#N)c(=O)n(Cc4cccnc4)c3nc12,-78,0,111*,6,87*,71*
COC(c1ccccc1)c1nnc(CCC(=O)N2CCN(C3CCCC3)CC2)o1 (stereo not drawn),3,-1,3,15,·,·
CCC(C)n1c(=N)c(C#N)cc2c(=O)n3cccc(C)c3nc21 (stereo not drawn),-6,0,20,1,·,·
CN(C)c1cccc(F)c1C(=O)NC(=O)Nc1ccc(Cl)cc1,2,-6,-1,3,·,·
CCc1cccc(N(C(=O)c2csnn2)C(C(=O)NC2CCCCC2)c2ccncc2)c1 (stereo not drawn),7,i,1,6,·,·
CN(C)C(=O)CCc1ccc2c3c([nH]c2c1)[C@]1(C)[C@@H](C(=O)N2CCOCC2)C[C@H](CC(=O)NCc2ccco2)C(=O)N1CC3,-4,-1,1,5,·,·
CCCCCCSc1cc(-c2nc3ccc(C)cn3c2NCCCC)ccc1OC,1,i,28*,18,139*,107*
CC(C)CNC(=O)c1cc2nc(C3CC3)cc(C(F)(F)F)n2n1,0,i,79*,13,62*,61*
CCCCN1C(=O)C(O)(CC(=O)c2ccccc2OC)c2ccccc21 (stereo not drawn),-5,0,5,6,·,·
SMILES,CCHF vOTU inh,BH1578 lux ind,Mtb FBA inh,GDH-TPI counter-1,Mtb FBA confirm,GDH-TPI counter-2
COCC(C)NC(=O)c1ccc2nc(-c3ccccc3)c(-c3ccccc3)nc2c1 (stereo not drawn),-50,1,42*,18,52*,49*
COc1ccccc1N1CCN(CCCCOc2c(OC)cccc2OC)CC1,-15,-1,-3,-2,·,·
Cc1ccc2nc(NCCCO)nc(-c3ccccc3)c2c1,-32,i,31*,5,+,+
Cc1ccc(S(=O)(=O)NN2C(=O)c3ccccc3NC2c2ccccc2)cc1 (stereo not drawn),-2,-1,20,4,·,·
Cc1nn(-c2ccccc2)c2sc(C(=O)NCCc3ccccc3)cc12,3,·,·,·,·,·
N=c1c(S(=O)(=O)c2ccccc2)cc2c(=O)n3ccccc3nc2n1CC1CCCO1 (stereo not drawn),-48,-1,69*,16,+,+
Cc1ccc2nc(C3CCCCC3)c(Cc3ccccc3)n2c1,10,·,28*,·,3,-3
COc1cccc(C2Nc3ccc4ccccc4c3C3=C2C(=O)CC(C)(C)C3)c1OCC(=O)O (stereo not drawn),-232,0,65*,9,132*,114*
Cc1nc2nc(-c3ccccc3)cn2nc1C,-193,i,20,13,·,·
CN(C(=O)COC(=O)CCCN1C(=O)c2cccc3cccc(c23)C1=O)C1CCS(=O)(=O)C1 (stereo not drawn),-8,14,29*,13,144*,100*
COc1ccc(-c2cc(NC=O)c3ncc(-c4cccc(OC)c4)n3c2)cc1,16,-1,0,7,·,·
N#Cc1c(-c2ccccc2F)cc(-c2cccnc2)nc1N,-165,i,110*,11,-3,-4
COc1cccc(CNC(=O)[C@@H]2CCCN2C(=O)[C@@H]2CCCN2C(=O)c2c(F)cccc2F)c1,9,·,·,·,·,·
CCC(=O)Nc1cccc(-c2nc3ccccc3o2)c1,-5,·,11,0,·,·
Cc1csc2nc3cc(C(N)=O)ccc3c(=O)n12,-54,i,72*,11,+,+
Cc1ccc(Nc2nc(COC(=O)COc3ccc(C=O)cc3)cs2)cc1,5,i,-1,6,·,·
OC1CC(c2ccco2)NC2(CCCCC2)C1 (stereo not drawn),2,0,1,3,·,·
CC(C)(C)NC(=O)C[C@H]1C[C@H](C(=O)N2CCOCC2)[C@@]2(C)c3[nH]c4cc(-c5ccco5)ccc4c3CCN2C1=O,·,6,31*,5,50*,45*
COc1ccc2[nH]c3c(NCCCOC(C)C)ncnc3c2c1,-82,i,99*,2,63*,47*
Cc1ccc(N/C=C/C(=O)c2ccc(C)cc2)cc1,4,1,3,6,·,·
Cn1c(=O)c2[nH]c(NN=Cc3ccccc3)nc2n(C)c1=O,9,-6,-3,26,·,·
CN(C)c1ccc(/C=C/c2ccc3c4ccccc4ccc3[n+]2-c2ccccc2)cc1,0,-1,36*,9,122*,101*
O=C(Cc1csc(-c2ccccc2)n1)NCc1ccco1,1,i,2,2,·,·
Cc1ccc(CN2CCSc3ccc(C(=O)NCC4CCCO4)cc32)cc1 (stereo not drawn),·,1,58*,10,47*,23*
CCOC(=O)CCCCCN1C(=O)c2cccc3cccc(c23)C1=O,-7,1,28*,19,113*,67*
CCOc1cccc(-c2cc(NCCc3ccccn3)n3nccc3n2)c1,-27,i,35*,7,87*,71*
